Data as given in PubChem BioAssay (NCI).
“And” between values parts separate entries of the source, which are not always exact repeats. Equal entries are not always repeated. The panel holds about 83,000 compounds, 20% with a hit somewhere; the sample as a whole holds those more often.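 Results are percent growth after 48 hours of single-concentration exposure. 100 means growth as in untreated cells, lower positive values show inhibition; negative values down to -100 show cell death.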 The source made the active and inactive calls. The calls were made as follows: active = growth percent below 10; inactive = the rest.

What was measured:
Experiment in all cases: NCI-60 one-dose screen, 48 h (100 = growth as untreated, 0 = no growth, -100 = all killed)
Settings in all cases: 10 µM unless noted
NCI-H23 lung = system: NCI-H23 lung
NCI-H226 lung = system: NCI-H226 lung
NCI-H322M lung = system: NCI-H322M lung
HOP-62 NSCLC = system: HOP-62 NSCLC
NCI-H460 lung = system: NCI-H460 lung
HOP-92 NSCLC = system: HOP-92 NSCLC
NCI-H522 lung = system: NCI-H522 lung
A549/ATCC NSCLC = system: A549/ATCC NSCLC
786-0 renal = system: 786-0 renal
COLO 205 colon = system: COLO 205 colon
DU-145 prostate = system: DU-145 prostate
K-562 leukemia = system: K-562 leukemia
MALME-3M melanoma = system: MALME-3M melanoma
MDA-MB-231 breast = system: MDA-MB-231 breast
RXF 393 renal = system: RXF 393 renal
SF-268 CNS = system: SF-268 CNS
SF-295 CNS = system: SF-295 CNS
SF-539 CNS = system: SF-539 CNS
UACC-257 melanoma = system: UACC-257 melanoma
M14 melanoma = system: M14 melanoma

Compound	growth (NCI-H23 lung)	growth (NCI-H226 lung)	growth (NCI-H322M lung)	growth (HOP-62 NSCLC)	growth (NCI-H460 lung)	growth (HOP-92 NSCLC)	growth (NCI-H522 lung)	growth (A549/ATCC NSCLC)	growth (786-0 renal)	growth (COLO 205 colon)	growth (DU-145 prostate)	growth (K-562 leukemia)	growth (MALME-3M melanoma)	growth (MDA-MB-231 breast)	growth (RXF 393 renal)	growth (SF-268 CNS)	growth (SF-295 CNS)	growth (SF-539 CNS)	growth (UACC-257 melanoma)	growth (M14 melanoma)
Cc1ccc(C(=O)N(CCCN)[C@@H](c2nc3cc(Cl)ccc3c(=O)n2Cc2ccccc2)C(C)C)cc1	8.15% (active)	22.6% (inactive)	-9.48% (active)	-28% (active)	-72.4% (active)	-16.3% (active)	-45.9% (active)	-40% (active)	-13.7% (active)	-72.3% (active)	1.24% (active)	-30.6% (active)	-79% (active)	-75.7% (active)	6.94% (active)	-21.8% (active)	-60.4% (active)	-75.2% (active)	-56.6% (active)	-65.2% (active)
C=C1C(=O)O[C@@H]2[C@H]3[C@H](COC(C)=O)[C@@H](OC(C)=O)C[C@H]3C(=C)[C@@H](O)C[C@@H]12	96.2% (inactive)	98.8% (inactive)	102% (inactive)	91.7% (inactive)	103% (inactive)	99.8% (inactive)	73% (inactive)	90.6% (inactive)	85.8% (inactive)	100% (inactive)	76.5% (inactive)	86.8% (inactive)	88.9% (inactive)	99% (inactive)	99.5% (inactive)	96.5% (inactive)	103% (inactive)	103% (inactive)	83.3% (inactive)	87.6% (inactive)
Cc1nc(Nc2ncc(C(=O)Nc3c(C)cccc3Cl)s2)cc(N2CCN(CCO)CC2)n1	46.6% (inactive) and 32.6% (inactive)	31.9% (inactive) and 45.6% (inactive)	0.803% (active)	12% (inactive)	74.3% (inactive) and 42.7% (inactive)	-21.5% (active) and -11.5% (active)	-1.57% (active)	25.1% (inactive) and 6.75% (active)	22.2% (inactive) and 9.13% (active)	-1.08% (active) and -9.83% (active)	10.2% (inactive) and 12.5% (inactive)	7.66% (active)	51.4% (inactive) and 31.2% (inactive)	11.2% (inactive) and 8.95% (active)	-18.9% (active) and -46.2% (active)	28.4% (inactive) and 30.3% (inactive)	57.4% (inactive) and 37.3% (inactive)	18.8% (inactive) and -9.03% (active)	79.1% (inactive) and 48.4% (inactive)	42.4% (inactive) and 17.5% (inactive)
COc1cc(/C=C2\C(=O)N(CCCCn3c4ccccc4c(=O)c4ccccc43)c3ccccc32)cc(OC)c1O	71.6% (inactive)	91.5% (inactive)	86% (inactive)	102% (inactive)	60% (inactive)	65.7% (inactive)	27.4% (inactive)	95.4% (inactive)	88.3% (inactive)	107% (inactive)	60.4% (inactive)	15.6% (inactive)	66.3% (inactive)	70% (inactive)	70.5% (inactive)	60.1% (inactive)	84% (inactive)	64.3% (inactive)	81.7% (inactive)	52.3% (inactive)
C=C(C)[C@@H]1CC[C@]2(C(=O)O)CC[C@]3(C)[C@H](CC[C@@H]4[C@@]5(C)CCC(N)C(C)(C)[C@@H]5CC[C@]43C)[C@@H]12 (stereo not given in full)	81.5% (inactive)	100% (inactive)	68.9% (inactive)	80.4% (inactive)	33.1% (inactive)	88.1% (inactive)	11.7% (inactive)	47.9% (inactive)	0.398% (active)	-21.4% (active)	33.1% (inactive)	-28.2% (active)	-61.3% (active)	18.3% (inactive)	81.3% (inactive)	91.3% (inactive)	73.7% (inactive)	96.5% (inactive)	93.2% (inactive)	27.1% (inactive)
COc1ccc(Nc2nn3c(SCC(=O)c4ccc(C)cc4)nnc3s2)cc1	91.1% (inactive)	84.8% (inactive)	86.2% (inactive)	90.8% (inactive)	97.9% (inactive)	83.4% (inactive)	80.6% (inactive)	96.6% (inactive)	93.5% (inactive)	91.8% (inactive)	101% (inactive)	83.5% (inactive)	98.7% (inactive)	91.7% (inactive)	97.1% (inactive)	100% (inactive)	100% (inactive)	107% (inactive)	108% (inactive)	99.2% (inactive)
CCOC(=O)CC1CSC(c2cccc(Cl)c2)=N1 (stereo not given)	94.6% (inactive)	113% (inactive)	93.3% (inactive)	111% (inactive)	108% (inactive)	119% (inactive)	101% (inactive)	95.3% (inactive)	84.8% (inactive)	120% (inactive)	111% (inactive)	92.9% (inactive)	108% (inactive)	105% (inactive)	106% (inactive)	101% (inactive)	102% (inactive)	114% (inactive)	99.1% (inactive)	101% (inactive)
O=C(CCl)N(O)c1ccc(/C=C/c2ccccc2)cc1	70.7% (inactive) and 74.2% (inactive)	56.9% (inactive)	99.5% (inactive) and 91.5% (inactive)	96.5% (inactive)	85.4% (inactive) and 73% (inactive)	81.8% (inactive)	61.5% (inactive) and 30.4% (inactive)	90.3% (inactive) and 65% (inactive)	84% (inactive) and 78.3% (inactive)	92.9% (inactive) and 83.1% (inactive)	90.3% (inactive) and 86.6% (inactive)	64% (inactive) and 46.1% (inactive)	95.3% (inactive) and 84.2% (inactive)	82.1% (inactive) and 66.5% (inactive)	99.9% (inactive) and 71.3% (inactive)	84.7% (inactive) and 72.8% (inactive)	95.5% (inactive) and 80.9% (inactive)	94.3% (inactive) and 93.4% (inactive)	103% (inactive)	75% (inactive) and 71.8% (inactive)
Cc1nc2sc(C(=O)Nc3cccc4ccccc34)c(N)c2cc1C(=O)/C=C/c1ccccc1	9.08% (active)	-59.4% (active)	24% (inactive)	-21.1% (active)	-34.2% (active)	28.3% (inactive)	-33.4% (active)	12.9% (inactive)	-55.5% (active)	-15% (active)	-3.16% (active)	12% (inactive)	34% (inactive)	-16.2% (active)	-87.2% (active)	9.83% (active)	-30.7% (active)	-20.1% (active)	68.9% (inactive)	-15.3% (active)
Cc1cc(N2CCCCC2)nc(NCc2cc(Nc3ccnc4cc(Cl)ccc34)ccc2F)n1	22.3% (inactive)	68.2% (inactive)	-12.7% (active)	-49.5% (active)	-22.7% (active)	-21.9% (active)	-57.9% (active)	2.71% (active)	-80.1% (active)	-72.7% (active)	-1.6% (active)	-31.4% (active)	-75% (active)	-73.3% (active)	-66.2% (active)	-17.2% (active)	-84.5% (active)	-77.7% (active)	-64.4% (active)	-67.8% (active)
COc1ccc(-c2c[nH]c(C(=O)O)c2-c2cc(OC)c(OC)c(OC)c2)cc1	48.5% (inactive)	88.9% (inactive)	47.9% (inactive)	37.3% (inactive)	14.4% (inactive)	32.2% (inactive)	28.1% (inactive)	49.4% (inactive)	31.3% (inactive)	14.7% (inactive)	49% (inactive)	11.7% (inactive)	33.7% (inactive)	57.7% (inactive)	-3.91% (active)	64.9% (inactive)	23.6% (inactive)	2.29% (active)	78.8% (inactive)	45.7% (inactive)
CC/C=C\C/C=C\C[C@H](O)C/C=C1/C(=O)C=C[C@@H]1C/C=C\CCCC(=O)OC	-19.9% (active)	-48.3% (active)	10.6% (inactive)	-30.3% (active)	-40% (active)	-23% (active)	-52.3% (active)	-23.7% (active)	-60.6% (active)	-69.4% (active)	6.78% (active)	3.6% (active)	-5.8% (active)	-5.48% (active)	-58.2% (active)	8.53% (active)	-8.95% (active)	1.23% (active)	-13.9% (active)	-23% (active)
COc1ccc(/C=C2/C(=O)N=C3N2NC(c2ccccc2)=CN3c2ccccc2)cc1	86.4% (inactive)	93.2% (inactive)	103% (inactive)	105% (inactive)	106% (inactive)	102% (inactive)	101% (inactive)	104% (inactive)	98.6% (inactive)	121% (inactive)	114% (inactive)	108% (inactive)	102% (inactive)	107% (inactive)	89.7% (inactive)	98.5% (inactive)	103% (inactive)	94.8% (inactive)	108% (inactive)	98.3% (inactive)
